# Compound activity (PubChem)
# SW480 rereplic: induces DNA re-replication in SW480 colon adenocarcinoma cells | SW480 DNA re-replication, Hoechst DNA content imaging, 48 h | Potency, µM (top dose mostly 46.1 µM), hits mostly activators | 1.8% of 340,000 active; also: nearly all actives have a fitted effect of over 55% in size
#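 Image-based read-out: total Hoechst fluorescence of nuclei (405 nm excitation, 500-530 nm emission), with hits raising the fraction of high-intensity nuclei. SW480 colon cells incubated 48 hr with compounds at 37 C.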
# VP16 counter: counter-screen for ROR gamma inhibitors: Gal4-VP16 reporter. Drosophila S2 Gal4-VP16 UAS-luciferase, luminescence, 20 h. Potency, µM (highest dose often 53.6 µM), most hits filed as inhibitors. 3.5% of 310,000 active. AID 2546;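 also: Gal4-VP16 expression switched on by copper sulfate through the metallothionein promoter; nearly all actives have a fitted effect of over 50% in size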
# ELG1 repair inh: blocks ELG1-dependent DNA repair in HEK293T cells. HEK293T ELG1-luciferase reporter, luminescence, 16 h; DNA damage induced by 5-fluorouridine. Potency, µM (highest dose often 46.1 µM), actives largely listed as inhibitors. 2.3% of 330,000 active; also: nearly all actives have a fitted effect of over 55% in size
#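 Cells (2,000 per well) received 5-fluorouridine plus test compound or DMSO and were incubated 16 hr at 37 °C, 5% CO2. Luciferase activity was read by luminescence 30 min after ONE-Glo addition; signal suppression marked inhibition of damage-induced ELG1 function.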
# RORg inh: ROR gamma (mouse) transcription inhibition | Drosophila S2 Gal4-RORgamma UAS-luciferase reporter, 20 h | Potency, µM (series often up to 53.6 µM), actives largely listed as inhibitors | 5.4% of 310,000 active; also: nearly all actives have a fitted effect of over 60% in size
# Target sequence (P51450 whole entry, looked up, the tested form may be a part): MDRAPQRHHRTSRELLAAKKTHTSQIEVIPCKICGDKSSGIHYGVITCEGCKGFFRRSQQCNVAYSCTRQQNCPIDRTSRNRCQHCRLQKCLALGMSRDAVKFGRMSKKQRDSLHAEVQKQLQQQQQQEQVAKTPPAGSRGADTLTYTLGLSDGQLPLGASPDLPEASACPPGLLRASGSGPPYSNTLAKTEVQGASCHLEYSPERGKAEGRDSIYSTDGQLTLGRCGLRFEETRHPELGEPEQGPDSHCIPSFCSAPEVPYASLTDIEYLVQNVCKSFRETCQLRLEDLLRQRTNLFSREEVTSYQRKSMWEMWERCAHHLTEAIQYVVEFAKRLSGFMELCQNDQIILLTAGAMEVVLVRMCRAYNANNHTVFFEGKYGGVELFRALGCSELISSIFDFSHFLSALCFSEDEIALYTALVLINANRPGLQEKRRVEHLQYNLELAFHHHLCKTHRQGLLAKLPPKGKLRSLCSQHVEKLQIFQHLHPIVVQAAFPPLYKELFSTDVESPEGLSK
#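 Drosophila S2 cells stably expressing Gal4-DBD/mouse RORγ fusion under metallothionein promoter plus UAS-luciferase; compound 1 h, then 700 uM CuSO4 induction for 20 h at ambient temperature; inhibition read as reduced luminescence.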
# MCF10A rerep: DNA re-replication induction in MCF 10a cells | MCF 10A DNA re-replication, Hoechst nuclear intensity, 48 h | Potency, µM (top dose mostly 46.1 µM), actives largely listed as activators | 2.9% of 350,000 active; also: nearly all actives have a fitted effect of over 50% in size
# Numbers stand for hits; 0 = inactive; ? = inconclusive; - = not tested or not shown; ! = not confirmed by another sample; [ ] = dose if it differs, or a comment. A selection: hits, their analogues and other compounds. The true share with any hit is near 10%. Calls follow the shape of the dose curve; as a rule, active = well fitted curve in the direction sought with a large enough effect; inconclusive = small, poorly fitted or top-dose-only effect, or another doubt; inactive = no such curve, though single readings can be large; an effect the other way counts as inactive or inconclusive.
SMILES,SW480 rereplic,VP16 counter,ELG1 repair inh,RORg inh,MCF10A rerep
O=c1ccc(=O)[nH][nH]1,-,0,-,0,-
CCOC(=O)C1C(C=C(C)C)C1(C)C (configuration not stated),-,0,-,0,-
COc1cc2c(c(OC)c1OC)-c1ccc(OC)c(=O)cc1C(NC(C)=O)CC2 (configuration not stated),?,0,?,0,?
CCC(=NCc1ccc(F)cc1)c1c(O)n(C)c(=O)n(C)c1=O,0,22µM,7.9µM,0,0
CCC(C=C[C@@H]1OC(=O)C=C[C@H]1C)=C[C@H](C)CC=CC(C)=C[C@@H](C)C(=O)[C@@H](C)[C@H](O)[C@@H](C)CC(C)=CC(=O)O,-,1.3µM,-,?,-
Cc1ncc(CN2CCCC(C(=O)c3cccc(OC(C)C)c3)C2)s1 (configuration not stated),0,0,?,?,0
C/C(=C\c1ccc(N(C)C)cc1)[N+](=O)[O-],5.8µM,22µM,?,7.1µM,2.6µM
CC1OC(OC2C(O)CC(OC3C(O)CC(OC4CCC5(C)C(CCC6C5CCC5(C)C(C7=CC(=O)OC7)CCC65O)C4)OC3C)OC2C)CC(O)C1O (configuration not stated),?,0,-,1.1µM,?
O=C1c2cccc3cccc(c23)C(=O)N1CCN1CCN(C(=S)Nc2ccccc2)CC1,0,?,16µM,14µM,0
O=[N+]([O-])c1ccccc1-c1ccccc1,-,0,-,0,-
O=[N+]([O-])c1ccc(-c2ccccc2)c([As](=O)(O)O)c1,0,0,0,0,23µM
CN1CCCCC1c1ccc(-c2cccnc2)nc1 (configuration not stated),0,0,0,0,0
COc1cccc(/C=N/NC(=O)c2c(C)nc3ccc(Br)cn23)c1,?,?,0,14µM,0
CCc1ccc(-c2nn(Cc3ccccc3)cc2C=O)cc1,4.6µM,0,?,?,0
O=Nc1ccc(Nc2ccccc2)cc1,-,?,-,0,-
c1ccc(N2CCC3(CCNCC3)CC2)nc1,-,0,-,0,-
COC(=O)C1=C(c2ccc(F)cc2OCc2ccccc2)C[C@@H]2CC[C@H]1N2C(=O)NCc1ccc(C)cc1,?,-,?,-,0
c1ccc(OCc2ccc(CCCN3CCOCC3)cc2)cc1,0,0,?,0,24µM!
CCCN1CCCC2Cc3[nH]ncc3CC21 (configuration not stated),-,0,-,0,-
OCCBr,-,0,-,0,-
COc1cc(OC)cc(-c2sc3ccc(OC)cc3c2-c2ccc(OCCN3CCOCC3)cc2)c1,?,-,6.5µM,-,?
CCOC(=O)c1ccc(N=C(CC)c2c(O)n(C)c(=O)n(C)c2=O)cc1,0,0,0,0,0
C[C@@H](Cc1ccc(O)cc1)NC[C@@H](O)c1cc(O)cc(O)c1,0,0,-,0,0
COC(=O)[C@]1(C)N[C@H](CN(C)S(=O)(=O)c2ccc(-c3ccccc3)cc2)[C@@H]2C(=O)N(Cc3ccccc3)C(=O)[C@@H]21,0,-,?,-,?
CC(=O)c1ccc2c(c1)C1C(Cl)C(Sc3ccccc3[N+](=O)[O-])CC1C(c1ccccc1)N2 (configuration not stated),0,0,?,0,0
SMILES,SW480 rereplic,VP16 counter,ELG1 repair inh,RORg inh,MCF10A rerep
CCc1n[nH]c(=S)n1/N=C/c1c(C)nn(-c2ccccc2)c1Cl,0,?,0,7.1µM,0
CCCCCn1c(NC(=O)c2ccco2)c(C(=O)OCC)c2nc3ccccc3nc21,3.7µM,0,0,0,5.8µM
COc1cc(/C=N/NC(=O)CN2CCCCC2)ccc1OCc1ccccc1,?,0,?,0,0
CC(C)(C)c1ccc(/C=C2\Oc3cc(OC(=O)N4CCOCC4)ccc3C2=O)cc1,?,0,0,0,15µM
COC(=O)C(O)(c1ccc(NC(=S)NC(=O)c2ccccc2)cc1)C(F)(F)F (configuration not stated),?,?,?,10µM,?
NC(=O)c1ncn(C2OC(CO)C(O)C2O)n1 (configuration not stated),0,0,-,0,0
Nn1cnnc1,-,0,-,0,-
ClC(Cl)(Cl)C(Cl)(Cl)Cl,-,0,-,0,-
NC(=NCc1ccc(Cl)cc1)SCCCc1cnc[nH]1,-,0,-,0,-
COc1cc(OC)c(OC)cc1C=O,0,0,?,0,0
